Measured values: PubChem BioAssay AID588689 (Southern Research Specialized Biocontainment Screening …, 2011)
Out of some 340,000 compounds screened, about 1,000 (0.29%) were called active. Rule as the data show it: inconclusive = inhibition above about 29% without an active follow-up result; inactive = below that. Not all results are given here. Results with a measured potency or affinity are listed apart.

Target: Genome polyprotein (Dengue virus type 2 (strain 16681-PDK53)) (UniProt P29991)
Experiment: Dengue-2 NS5 methyltransferase inhibitors, primary screen, biochemical, confirmation dose response (AID 588689)
Conditions: Dengue-2 NS5 methyltransferase capping enzyme assay, at 25 µM, stronger effect = higher value

Genome polyprotein (Dengue virus type 2 (strain 16681-PDK53)), sequence (P29991 whole entry, looked up): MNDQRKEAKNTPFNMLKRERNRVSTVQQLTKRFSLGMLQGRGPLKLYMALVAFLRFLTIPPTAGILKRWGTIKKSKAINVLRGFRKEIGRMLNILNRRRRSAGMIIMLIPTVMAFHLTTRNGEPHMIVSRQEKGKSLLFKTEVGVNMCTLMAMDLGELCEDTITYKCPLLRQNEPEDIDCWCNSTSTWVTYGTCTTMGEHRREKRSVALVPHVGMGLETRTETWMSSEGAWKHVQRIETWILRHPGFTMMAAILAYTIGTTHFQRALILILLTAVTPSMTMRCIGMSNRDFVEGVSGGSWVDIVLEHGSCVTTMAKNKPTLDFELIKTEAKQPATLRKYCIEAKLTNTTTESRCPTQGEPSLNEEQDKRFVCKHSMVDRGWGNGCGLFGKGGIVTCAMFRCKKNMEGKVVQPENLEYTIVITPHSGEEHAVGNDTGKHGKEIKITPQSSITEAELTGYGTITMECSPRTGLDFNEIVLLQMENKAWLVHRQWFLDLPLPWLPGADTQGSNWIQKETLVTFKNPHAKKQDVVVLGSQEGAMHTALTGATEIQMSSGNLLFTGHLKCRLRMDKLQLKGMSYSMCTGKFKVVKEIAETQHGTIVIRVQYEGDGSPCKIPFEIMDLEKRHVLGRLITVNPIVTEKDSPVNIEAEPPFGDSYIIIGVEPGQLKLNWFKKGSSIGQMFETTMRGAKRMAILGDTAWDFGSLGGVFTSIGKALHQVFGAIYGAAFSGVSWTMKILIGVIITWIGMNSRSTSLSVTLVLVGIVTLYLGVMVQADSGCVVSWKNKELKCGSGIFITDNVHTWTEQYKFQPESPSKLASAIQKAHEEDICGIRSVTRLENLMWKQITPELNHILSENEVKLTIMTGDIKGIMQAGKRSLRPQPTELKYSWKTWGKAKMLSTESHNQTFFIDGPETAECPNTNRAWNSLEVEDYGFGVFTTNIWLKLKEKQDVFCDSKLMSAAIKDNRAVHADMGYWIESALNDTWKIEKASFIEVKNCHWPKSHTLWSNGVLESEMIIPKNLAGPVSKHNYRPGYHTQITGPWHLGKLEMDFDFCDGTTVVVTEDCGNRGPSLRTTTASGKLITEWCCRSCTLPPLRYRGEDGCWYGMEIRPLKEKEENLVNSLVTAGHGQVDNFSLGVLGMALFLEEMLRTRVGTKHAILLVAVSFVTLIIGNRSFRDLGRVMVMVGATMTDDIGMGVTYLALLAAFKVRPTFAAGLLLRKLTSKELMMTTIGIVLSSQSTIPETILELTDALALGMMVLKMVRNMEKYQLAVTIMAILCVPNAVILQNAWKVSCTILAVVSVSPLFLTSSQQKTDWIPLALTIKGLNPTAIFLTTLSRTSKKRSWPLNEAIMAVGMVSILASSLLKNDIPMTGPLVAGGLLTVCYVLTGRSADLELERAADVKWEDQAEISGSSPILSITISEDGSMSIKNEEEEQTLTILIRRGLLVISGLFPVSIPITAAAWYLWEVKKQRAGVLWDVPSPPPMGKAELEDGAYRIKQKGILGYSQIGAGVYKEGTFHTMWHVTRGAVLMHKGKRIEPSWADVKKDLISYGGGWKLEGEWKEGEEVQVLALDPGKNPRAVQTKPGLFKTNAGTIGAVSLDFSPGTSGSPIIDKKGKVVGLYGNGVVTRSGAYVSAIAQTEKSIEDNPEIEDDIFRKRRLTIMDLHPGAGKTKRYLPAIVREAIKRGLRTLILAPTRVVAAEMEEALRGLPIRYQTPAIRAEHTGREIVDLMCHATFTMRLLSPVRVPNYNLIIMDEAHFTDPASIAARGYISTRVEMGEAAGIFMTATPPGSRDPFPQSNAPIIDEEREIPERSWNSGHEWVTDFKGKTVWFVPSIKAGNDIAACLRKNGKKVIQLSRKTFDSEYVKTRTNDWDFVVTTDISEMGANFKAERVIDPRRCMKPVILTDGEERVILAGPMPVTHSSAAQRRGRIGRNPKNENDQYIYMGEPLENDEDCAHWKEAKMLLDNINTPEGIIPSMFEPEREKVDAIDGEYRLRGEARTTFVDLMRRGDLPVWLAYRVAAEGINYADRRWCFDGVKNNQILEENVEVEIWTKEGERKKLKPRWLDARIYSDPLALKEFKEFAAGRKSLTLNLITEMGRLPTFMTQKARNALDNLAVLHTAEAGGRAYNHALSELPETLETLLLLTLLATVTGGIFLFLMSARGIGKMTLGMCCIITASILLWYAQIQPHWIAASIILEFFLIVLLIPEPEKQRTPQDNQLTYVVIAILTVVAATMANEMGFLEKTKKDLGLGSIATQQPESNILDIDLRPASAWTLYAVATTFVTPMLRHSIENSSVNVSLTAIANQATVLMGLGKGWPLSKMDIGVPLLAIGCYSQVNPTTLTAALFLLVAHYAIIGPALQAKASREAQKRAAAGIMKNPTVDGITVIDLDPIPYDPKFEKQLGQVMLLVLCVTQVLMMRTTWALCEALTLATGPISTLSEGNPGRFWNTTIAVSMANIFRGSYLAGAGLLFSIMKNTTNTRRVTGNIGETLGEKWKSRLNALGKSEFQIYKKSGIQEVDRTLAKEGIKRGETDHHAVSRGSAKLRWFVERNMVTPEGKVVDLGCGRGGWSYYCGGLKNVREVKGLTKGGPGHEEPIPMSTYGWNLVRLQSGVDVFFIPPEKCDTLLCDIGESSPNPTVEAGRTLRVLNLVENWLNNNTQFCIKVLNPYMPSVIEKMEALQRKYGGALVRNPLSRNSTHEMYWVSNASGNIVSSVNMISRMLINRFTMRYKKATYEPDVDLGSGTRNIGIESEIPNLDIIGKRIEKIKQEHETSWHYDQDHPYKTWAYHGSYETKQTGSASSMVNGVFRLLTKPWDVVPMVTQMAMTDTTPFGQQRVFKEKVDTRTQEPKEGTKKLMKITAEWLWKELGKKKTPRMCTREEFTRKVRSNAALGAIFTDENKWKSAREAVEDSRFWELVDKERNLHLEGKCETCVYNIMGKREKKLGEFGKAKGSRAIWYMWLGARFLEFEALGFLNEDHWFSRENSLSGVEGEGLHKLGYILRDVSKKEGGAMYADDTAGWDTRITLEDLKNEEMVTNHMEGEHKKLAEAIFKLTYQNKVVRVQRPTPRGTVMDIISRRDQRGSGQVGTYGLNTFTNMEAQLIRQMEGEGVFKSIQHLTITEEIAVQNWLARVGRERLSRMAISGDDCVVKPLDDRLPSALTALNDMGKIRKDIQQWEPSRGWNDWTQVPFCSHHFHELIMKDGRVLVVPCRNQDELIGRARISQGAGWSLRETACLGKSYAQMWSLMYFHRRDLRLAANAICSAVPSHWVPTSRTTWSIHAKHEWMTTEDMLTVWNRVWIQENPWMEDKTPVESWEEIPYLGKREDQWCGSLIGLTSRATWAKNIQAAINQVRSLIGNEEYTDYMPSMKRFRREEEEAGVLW

Compound | inhibition | inhibition (measured here: pilot screen replicate inhibition)
CCN1CCCC(NC(=O)c2cc([N+](=O)[O-])ccc2OC)C1 (stereo not given) | -5.8% (inactive) | 
O=C(CSc1ccccc1)N1CCCC(N2CCN(c3ccc(F)cc3)CC2)C1 (stereo not given) | 1.77% (inactive) | 
Nn1c(Cc2ccccc2F)nnc1SCC(=O)Nc1cccc(S(=O)(=O)NC2=NCCCCC2)c1 | -0.76% (inactive) | 
COc1ccc(CNS(=O)(=O)NCc2ccc(C)cc2)cc1OC | -10.9% (inactive) | 
COCCNC(=O)C1CC2Cn3c(nc4cc5ccccc5cc43)C2N1C (stereo not given) | -1.6% (inactive) | 
C=C(C)C(=O)NNc1ccccc1 | 0% (inactive) | 
O=C(Cc1ccc(Cl)cc1)N/N=C/c1ccncc1 | -1.47% (inactive) | 
Cc1noc(C)c1COc1ccc(C(=O)OCC(=O)Nc2cccc(S(=O)(=O)N3CCOCC3)c2)cc1 | 0.96% (inactive) | 
O=C(O)c1ccccc1/C=N/NC(=O)C1CCCC1 | -8.46% (inactive) | 
COc1cc(/C=C2\SC(=S)N(CC(=O)O)C2=O)ccc1OS(=O)(=O)c1ccc(C)cc1 | 22.7% (inactive) | 
COc1ccc(/C=C2/SC(=O)N(NS(=O)(=O)c3ccccc3)C2=S)cc1OC | 15.7% (inactive) | 
CCOc1ccc(/C=C2\SC(=S)N(Nc3ccccc3)C2=O)cc1OC | 8.01% (inactive) | 
COc1ccc(OC)c(/C=C2\SC(=S)N(NS(=O)(=O)c3ccc(C)cc3)C2=O)c1 | 40.5% (inactive) | 
CCOc1ccc(/C=N/NS(=O)(=O)c2ccc(C)cc2)cc1OC | -1.16% (inactive) | 
COc1cc(/C=C2/SC(=S)NC2=O)ccc1OS(=O)(=O)c1ccc(C)cc1 | 9.96% (inactive) | 
O=C1[C@H]2[C@@H](c3ccccc3)N[C@]3(CCCN(Cc4ccc(Cl)cc4)C3=O)[C@H]2C(=O)N1Cc1ccccc1 | -4.41% (inactive) | 
CC(=O)C1N=NCC1c1ccccc1 (stereo not given) | 0.78% (inactive) | 
O=C(CSc1ccc(-c2ccc(F)cc2)nn1)NC1CCCCC1 | -4.13% (inactive) | 
COCc1cc(=O)n2[nH]c(C)cc2n1 | -5.47% (inactive) | 
CC1CCN(S(=O)(=O)c2ccc3[nH]c(=O)[nH]c3c2)CC1 | -10.8% (inactive) | 
COc1ccc(C(=O)/C=C/c2ccc(OCc3ccccc3)cc2)cc1CSCC(=O)O | 11.7% (inactive) | 
COc1ccc(C(=O)/C=C/c2ccsc2)cc1CSCC(=O)O | 6.74% (inactive) | 

Compound | inhibition | inhibition (measured here: pilot screen replicate inhibition)
COc1ccc(CCC(=O)OCC(=O)c2ccc[nH]2)cc1OC | 1.46% (inactive) | 
CSc1nccn1CC(=O)Nc1ccc(F)cc1 | -6.45% (inactive) | 
CCc1ccccc1NC(=O)NC1CC2CCC(C1)N2Cc1ccco1 (stereo not given) | -3.12% (inactive) | 
CCCCCCC(=O)O | -2.09% (inactive) | 
CCCC(N)CCCCCC(=O)O (stereo not given) | -9.35% (inactive) | 
CCNc1nc(NCC)n2c(SCC(=O)NC34CC5CC(CC(C5)C3)C4)nnc2n1 | -8.01% (inactive) | 
CCCCn1c(N)c(-c2nc3ccccc3o2)c2c([N+](=O)[O-])nn(CC)c(=O)c21 | -0.74% (inactive) | 
Cc1nc([N+](=O)[O-])c(Sc2nc3ccccc3n2C)n1Cc1ccccc1 | 11.5% (inactive) | 
CCCn1nc([N+](=O)[O-])c(C(C#N)c2nc3ccccc3s2)c(Cl)c1=O (stereo not given) | 27.6% (inactive) | 
N#CC(c1ccccn1)c1ncc(C(F)(F)F)cc1Cl (stereo not given) | -2.95% (inactive) | 
Cn1c(C(C#N)C(=O)c2sc3ccccc3c2Cl)nc2ccccc21 (stereo not given) | -3.45% (inactive) | 
CCCCCn1c(N)c(-c2nc3ccccc3s2)c2c([N+](=O)[O-])nn(CC)c(=O)c21 | -4.79% (inactive) | 
CCCCn1c(N)c(-c2nc3ccccc3s2)c2c([N+](=O)[O-])nn(CC)c(=O)c21 | -3.23% (inactive) | 
O=[N+]([O-])c1ccc(CC(Cl)c2ccccn2)cc1 (stereo not given) | 0.78% (inactive) | 
COc1ccc(/C=C(\C#N)C(=O)OCC(=O)N2CC(C)OC(C)C2)cc1 (stereo not given) | -2.3% (inactive) | 
O=C(CCCOc1ccc(Cl)cc1Cl)N/N=C/c1ccccc1 | -4.44% (inactive) | 
CCCCCCCC(=O)N1c2ccccc2NC(=O)C1CC(=O)Nc1ccc(C(=O)O)cc1 (stereo not given) | 8.1% (inactive) | 
Cc1ccccc1NS(=O)(=O)c1ccc(C(=O)N2CCCC(C(F)(F)F)C2)cc1 (stereo not given) | 0.73% (inactive) | 
COc1cc(OC)cc(C(=O)NC2CCSC2=O)c1 (stereo not given) | 2.06% (inactive) | -3.04%
CCc1c(C)c2nncn2[nH]c1=O | -3.9% (inactive) | 
CCOc1ccc(NC(=O)CN(C)C(=O)C2CC(=O)N(c3ccc4c(c3)OCCO4)C2)cc1OCC (stereo not given) | 5.04% (inactive) | 
CC(C)Cn1c(SCC(=O)N2CC(=O)Nc3ccccc32)nc2ccccc21 | -0.64% (inactive) | 
